HPGD block: blocks human HPGD enzyme activity | purified HPGD, NADH fluorescence kinetic, PGE2 substrate | Potency, µM, inactives show top-dose activity change, negative = inhibition, hits mostly inhibitors | 150,000 tested, 4.3% active; also: potency is read from the fitted curve at half-maximal effect
Target sequence (P15428 whole entry, looked up): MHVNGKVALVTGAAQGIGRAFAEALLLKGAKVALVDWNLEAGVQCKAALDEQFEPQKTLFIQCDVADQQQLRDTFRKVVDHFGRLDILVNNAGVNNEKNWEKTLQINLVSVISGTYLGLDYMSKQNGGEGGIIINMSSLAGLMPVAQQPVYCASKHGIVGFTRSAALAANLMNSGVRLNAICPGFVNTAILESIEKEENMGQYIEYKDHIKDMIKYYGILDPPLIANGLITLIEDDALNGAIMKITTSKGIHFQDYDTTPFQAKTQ
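20 nM HPGD preincubated 15 min at room temperature with compound in 50 mM Tris-HCl pH 8, 0.01% Tween 20. Started with 1 mM NAD+ and 30 uM prostaglandin E2; NADH fluorescence (360/450 nm) read 5 times over 30-s intervals, last minus first.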
ALDH1A1 inh: ALDH1A1 (human) enzyme inhibition | P00352 | Purified ALDH1A1, NADH fluorescence, propionaldehyde substrate | Potency, µM (highest dose often 75.3 µM), for the others: top-dose activity, negative = inhibition, most hits filed as inhibitors | 220,000 tested, 7.3% active | AID 1030;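 also: potency is read from the fitted curve at half-maximal effect; plate controls were no enzyme wells and a reference inhibitor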
PNC assembly inh: perinucleolar compartment assembly inhibition; 140,000 tested, 3.1% active; activity change (PNC), negative = inhibition, % at 10 µM; PC3M PTB-GFP, PNC prevalence imaging, 16 h; stronger effect = lower value;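 active = readout at or below -70, meaning at least 70% loss of cells showing the perinucleolar compartment, a nuclear body marking cancer cells; inconclusive = readout between -30 and a set limit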;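 also: plate controls were DMSO wells for no effect and camptothecin positive control wells for full effect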
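Read-out is percentage of cells bearing a perinucleolar compartment, from automated 20x imaging of fixed, Hoechst-stained PC3M PTB-GFP cells. Cells were seeded 4 h, then exposed 16 h to compound (23 nl of library stock) in duplicate plates.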
Numbers without * were called inactive; ? = inconclusive; / = no result shown; [ ] = remark or other dose. In the library only some 11% were active in any assay of this set; here they are far more common. Unless noted, calls follow the shape of the dose curve; as a rule, active = well fitted inhibition curve with a large enough effect (not every such curve was filed as active); inconclusive = small, poorly fitted or top-dose-only effect, or another doubt; inactive = no such curve, though single readings can be large or run the other way. Unless noted, % is scaled to controls: 0 for no effect and ±100 for the full control effect.

SMILES	HPGD block	ALDH1A1 inh	PNC assembly inh
COc1cccc(NC(=O)N(C2CCCCC2)C(C)c2cccs2)c1 (stereo not drawn)	-8.4%	-1.0%	-7.9
Cc1ccccc1-c1cc(NCc2ccccc2)ncn1	/	-3.9%	/
Cc1cccc(NC(=O)COc2ccc(/C=C\c3[nH]c(=O)[nH]c(=O)c3[N+](=O)[O-])cc2)c1	/	2.1%	/
COc1ccc(NS(=O)(=O)c2ccc(S(=O)(=O)N3CCOCC3)cc2)cc1	/	1.41µM*	/
C=C(C(=O)OC)C(NC(=O)OC)c1ccccc1 (stereo not drawn)	-6.8%	4.4%	/
COc1cc(N2C(=O)c3ccccc3C2=O)c(Cl)cc1C(=O)OCC(=O)N(C)C	/	-2.3%	/
O=C(c1cc2nc(-c3ccc(Cl)cc3)cc(C(F)(F)F)n2n1)N1CCOCC1	/	11.5%	/
CCCCN1C(=O)/C(=C/C=C2\N(C)c3ccccc3C2(C)C)SC1=S	-8.6%	?	17.2
CCOC(=O)c1ccc(S(=O)(=O)NNC(=O)COc2ccccc2C)cc1	-8.8%	?	17.2
COc1ccc(C2C(C(=O)OC3CCCCC3)=C(C)Nc3nnnn32)c(OC)c1OC (stereo not drawn)	-10.5%	-2.0%	14.6
C=CCn1c(SCC(=O)c2[nH]c(C)c(C(=O)OC)c2C)nc2scc(-c3ccc(OC)c(OC)c3)c2c1=O	-18.3%	9.9%	46.0
CCC(C)NC(=O)c1ccc2c(SCC(=O)O)c3c(nc2c1)CCCC3 (stereo not drawn)	22.4µM*	?	12.1
Cc1csc(NC(=O)c2ccc(C)c([N+](=O)[O-])c2)n1	28.2µM*	?	-17.1
O=C(COC(=O)CCSc1ccccc1Cl)NCc1ccco1	/	-0.7%	/
COc1ccc(NC(=O)N2CCC3(CC2)CCN(C(=O)c2cccn2C)CC3)cc1	0.0%	?	/
CCc1c(C)nc2ncnn2c1N1CCN(S(=O)(=O)c2ccc(OC)cc2)CC1	/	-1.4%	/
Cc1cccc(Cn2c(SCC(=O)Nc3ccccc3)nc3c2c(=O)[nH]c(=O)n3C)c1	22.4µM*	?	-10.3
COCCNC(=O)CCCn1c(=O)c2cc(OC)c(OC)cc2n(CC(=O)c2cccc(OC)c2)c1=O	/	-10.9%	/
O=C(CC(Nc1ccccc1)c1ccccc1)C1CC1 (stereo not drawn)	/	2.0%	/
COc1ccc(NS(=O)(=O)c2cccc(C(=O)O)c2)cc1	-13.7%	9.6%	?
COc1ccc(CN2CCN(C(=O)C3CCC(CNS(=O)(=O)c4ccc(C)cc4)CC3)CC2)c(OC)c1OC (stereo not drawn)	/	20µM*	/
Nc1nc(-c2cccs2)c(NC(=O)c2ccccc2)s1	-5.7%	20µM*	-25.7
Cc1ccc(S(=O)(=O)Nc2cc(=O)[nH]c3c2CCC3)cc1	-3.4%	5.2%[13.5 µM]	/
Cc1cc([N+](=O)[O-])nn1CCCC(=O)N1CCN(c2ccc(F)cc2)CC1	-4.6%	?	-119.3*
Cc1ccc(S(=O)(=O)N(C)C)cc1NC(=O)CN1CCN(Cc2ccccc2)CC1	/	0.7%	/
SMILES	HPGD block	ALDH1A1 inh	PNC assembly inh
COc1ccc(CN(C(C)=O)c2cccc(C)c2C)cc1	-3.7%	5.01µM*	-107.1*
CCN(CC)c1ccc(/C=C2\CCC(/C=C(\C#N)C(=O)Nc3ccccc3F)=C2N2CCOCC2)cc1	11.2µM*	?	48.2
COc1ccc(NS(=O)(=O)c2ccc(Oc3ncccn3)cc2)cc1	-3.7%	4.3%	?
N#C/C(=C\C1=C(N2CCOCC2)C(=C\c2ccc(Cl)cc2)/CC1)C(=O)Nc1ccccc1F	-21.1%	-2.5%	?
O=C(COc1ccccc1-c1ccccc1)N/N=C/c1ccncc1	/	-7.8%	/
O=S(=O)(c1ccccc1Cl)N1CCC(O)(c2cccnc2)CC1	/	-5.7%	/
COCCNC(C(=O)Nc1cc(Cl)cc(Cl)c1)c1ccccc1 (stereo not drawn)	-9.9%	14.1µM*	-8.9
O=C(c1ccc2c(c1)OCO2)C1CCCN(C2CCN(CCc3ccccc3)CC2)C1 (stereo not drawn)	/	-6.1%	/
CCc1nc(OCc2ccco2)c2sc3nc4c(cc3c2n1)COC(C)(C)C4	-24.1%	?	-29.6
Cc1cc(C)c(C(=O)N2CCCC(CNC(=O)C3(c4ccc(Cl)cc4)CC3)C2)c(=O)[nH]1 (stereo not drawn)	/	6.2%	/
Cc1cc([N+](=O)[O-])ccc1NC(=O)c1ccco1	/	15.8µM*	/
[O-][N+]1=c2ccc(Nc3ccccc3)cc2=NC12CCCCC2	-19.5%	3.55µM*	1.0

Screening data from PubChem BioAssay.
